# Results reported in PubChem BioAssay AID504333 (National Center for Advancing Translational Sciences (NCATS), 2011).
# The whole screen tested about 360,000 compounds, of which about 16,000 (4.4%) were called active. A call without a number means that no potency is given here. Another 9% or so got no clear call; they are omitted. Calls follow the shape of the dose curve; as a rule, active = well fitted inhibition curve with a large enough effect; inconclusive = small, poorly fitted or top-dose-only effect; inactive = no such curve, though single readings can be large or run the other way. This excerpt belongs to a sample that is enriched for actives.
# Target: Bromodomain adjacent to zinc finger domain protein 2B (Homo sapiens) (UniProt Q9UIF8)
# Sequence (Q9UIF8 whole entry, looked up, the tested form may be a part): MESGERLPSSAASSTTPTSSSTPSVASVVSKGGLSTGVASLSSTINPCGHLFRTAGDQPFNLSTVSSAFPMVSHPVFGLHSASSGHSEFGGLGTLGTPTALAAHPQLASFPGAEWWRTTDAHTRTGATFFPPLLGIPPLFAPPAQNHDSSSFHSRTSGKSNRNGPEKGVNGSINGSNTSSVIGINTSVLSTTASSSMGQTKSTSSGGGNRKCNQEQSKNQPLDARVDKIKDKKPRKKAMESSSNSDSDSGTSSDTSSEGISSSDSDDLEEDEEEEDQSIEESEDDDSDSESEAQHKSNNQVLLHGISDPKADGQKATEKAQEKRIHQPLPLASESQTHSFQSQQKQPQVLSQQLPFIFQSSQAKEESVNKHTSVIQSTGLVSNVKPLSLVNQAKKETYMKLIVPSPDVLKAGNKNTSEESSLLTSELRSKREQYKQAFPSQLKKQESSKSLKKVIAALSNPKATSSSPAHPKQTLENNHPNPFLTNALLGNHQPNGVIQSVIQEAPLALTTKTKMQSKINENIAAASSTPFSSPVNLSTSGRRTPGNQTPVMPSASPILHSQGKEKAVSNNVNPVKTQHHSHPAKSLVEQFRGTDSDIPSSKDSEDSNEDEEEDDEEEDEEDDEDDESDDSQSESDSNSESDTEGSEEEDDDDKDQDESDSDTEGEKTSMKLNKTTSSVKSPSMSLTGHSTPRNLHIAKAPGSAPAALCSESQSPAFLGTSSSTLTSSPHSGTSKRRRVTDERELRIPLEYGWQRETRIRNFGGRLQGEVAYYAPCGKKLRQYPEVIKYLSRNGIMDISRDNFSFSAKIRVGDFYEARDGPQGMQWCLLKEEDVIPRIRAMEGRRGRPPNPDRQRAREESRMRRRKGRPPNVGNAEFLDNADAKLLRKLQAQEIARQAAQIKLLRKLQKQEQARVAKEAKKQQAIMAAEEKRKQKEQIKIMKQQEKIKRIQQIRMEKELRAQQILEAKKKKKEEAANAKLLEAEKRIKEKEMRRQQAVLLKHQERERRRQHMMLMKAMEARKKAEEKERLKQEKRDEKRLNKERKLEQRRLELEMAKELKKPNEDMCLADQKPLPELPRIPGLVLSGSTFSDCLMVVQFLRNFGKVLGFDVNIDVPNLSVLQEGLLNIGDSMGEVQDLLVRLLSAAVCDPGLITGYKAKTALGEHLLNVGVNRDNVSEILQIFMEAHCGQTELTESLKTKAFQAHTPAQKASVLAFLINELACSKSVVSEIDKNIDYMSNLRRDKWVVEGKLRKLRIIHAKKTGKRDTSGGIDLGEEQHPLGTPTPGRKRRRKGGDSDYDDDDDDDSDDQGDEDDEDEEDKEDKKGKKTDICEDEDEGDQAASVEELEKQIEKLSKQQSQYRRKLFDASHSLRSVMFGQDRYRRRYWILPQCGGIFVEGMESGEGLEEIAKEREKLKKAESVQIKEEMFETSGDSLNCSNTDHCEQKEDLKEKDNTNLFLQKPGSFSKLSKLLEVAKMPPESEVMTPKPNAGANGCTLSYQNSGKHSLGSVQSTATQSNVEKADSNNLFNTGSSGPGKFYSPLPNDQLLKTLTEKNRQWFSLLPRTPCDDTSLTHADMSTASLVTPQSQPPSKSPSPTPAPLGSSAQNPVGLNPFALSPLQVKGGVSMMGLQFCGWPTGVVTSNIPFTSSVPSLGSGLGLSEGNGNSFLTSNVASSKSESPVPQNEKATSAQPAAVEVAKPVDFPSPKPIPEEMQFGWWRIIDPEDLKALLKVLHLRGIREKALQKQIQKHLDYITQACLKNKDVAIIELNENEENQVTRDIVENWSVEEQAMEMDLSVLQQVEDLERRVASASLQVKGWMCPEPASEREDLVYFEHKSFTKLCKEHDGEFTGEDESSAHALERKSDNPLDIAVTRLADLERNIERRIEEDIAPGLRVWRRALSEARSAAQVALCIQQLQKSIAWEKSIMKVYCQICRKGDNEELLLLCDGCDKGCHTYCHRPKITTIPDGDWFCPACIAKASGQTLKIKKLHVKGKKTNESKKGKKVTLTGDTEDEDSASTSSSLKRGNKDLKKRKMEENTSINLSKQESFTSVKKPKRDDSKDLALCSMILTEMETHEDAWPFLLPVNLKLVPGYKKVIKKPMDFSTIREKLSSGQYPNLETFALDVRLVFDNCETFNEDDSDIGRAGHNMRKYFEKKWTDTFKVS
# Test: qHTS Assay for Inhibitors of BAZ2B; also: nearly all actives have a fitted effect of over 60% in size
# Conditions: AlphaScreen BAZ2B-H3K14Ac peptide displacement; series mostly up to 114 µM
# From the text: BAZ2B (bromodomain adjacent to zinc finger domain, 2B) belongs to a family of ubiquitously expressed bromodomain containing proteins, which biological function has not yet been elucidated. […] The interaction of BAZ2B with ISWI mediated by the BAZ1 motif has recently been described. […] The protocol is based on the AlphaScreen (PerkinElmer) displacement assay developed by NCGC [5], but uses the peptide ligand Biot-H3K14Ac, a high affinity binding partner for BAZ2B, in an AlphaScreen format. Although AlphaScreen has significant advantages with its utility in a variety of epigenetic target assays, the primary screening data provided in this deposition should be used with caution due to the prevalence of screening artifacts. The top compound concentration tested was 110uM in this assay, which increases number of actives and potential artifacts. An AlphaScreen counterscreen is highly recommended to be run against any putative actives to eliminate non-specific artifacts. Alternatively, one can use other AlphaScreen assays in PubChem to filter out promiscuous hits. Eberharter, A. et al. ACF1 improves the effectiveness of nucleosome mobilization by ISWI through PHD-histone contacts. The EMBO journal 23, 4029-4039. 2004. PMID: 15457208 [2] Jones, M.H. et al. A novel family of bromodomain genes. Genomics 63, 40-45. 2000. PMID: 10662543 [3] Yasgar, et al. Compound Management for Quantitative High-Throughput Screening. JALA. 2008 Apr;13(2):79-89. PMID: 18496600 [4] Inglese, et al. Quantitative high-throughput screening: a titration-based approach that efficiently identifies biological activities in large chemical libraries. Proc Natl Acad Sci. 1;103(31):11473-8. 2006. PMID: 16864780 [5] Quinn et al. A chemiluminescence-based method for identification of histone lysine methyltransferase inhibitors. Mol Biosyst 6(5): 782-8. 2010. PMID: 20567762 [6] Baell,Holloway. New substructure filters for removal of pan assay interference compounds (PAINS) from screening libraries and for their exclusion in bioassays. J Med Chem. 53(7):2719-40. 2010. PMID: 20131845 NIH Molecular Libraries Probe Production Network [MLPCN] NIH Chemical Genomics Center [NCGC] Structural Genomics Consortium (SGC) NIH Grant: 5U54 MH084681-02
# To each well of a 1,536w plate, 2ul of BAZ2B protein (final 50nM) and 1ul biotinylated histone peptide acetylated at Lys14 [b-H3(5-23)K14Ac] (final 50nM) were added in 1x PBS buffer, pH 7.4, containing 0.01% Tween-20, using a nanoliter dispenser. Formation of a protein-peptide complex proceeded at room temperature for 30 min. A Kalypsys pin-tool was employed to transfer 23 nL of library compound solution in DMSO to each well. Following a 30 min incubation of the protein-peptide complex with compounds at room temperature, a mixture of 40 ug/mL each streptavidin-coated donor and nickel chelate acceptor AlphaScreen beads (final 10 ug/mL) were added in a 1ul dispense for a final volume of 4ul. A brief centrifugation followed (1000rpm, 1 min) and were then incubated protected from the light for 20 min at room temperature. Plates were read on an EnVision multilabel plate reader using the 1,536 plate HTS AlphaScreen aperture (excitation time 80 ms, measurement time 240 ms).
# Potency is read from the fitted curve at half-maximal effect.
row,Structure (SMILES),Potency
1,COC(=O)N/N=C/c1ccc(/C=N/NC(=O)OC)cc1,inactive
2,O=S(=O)(Nc1ccc2nc(-c3cccc(Cl)c3)oc2c1)c1ccccc1,inactive
3,COc1ccc(C(=O)Nc2nonc2-c2ccc(OC)c(OC)c2)cc1Cl,inactive
4,CC(=O)Nc1ccc(/C=C/C(=O)c2ccccc2)cc1,inactive
5,C/C(=N\NC(N)=S)c1cccnc1,inactive
6,COc1cccc(C(=O)Nc2ccc3oc(-c4ccc5ccccc5c4)nc3c2)c1,inactive
7,Oc1ccc(N=Cc2sc3ccccc3c2Cl)cc1,31.6 µM (active)
8,O=C(CNC(=O)C1COc2ccccc2O1)N/N=C/c1cc(Br)c(O)c(Br)c1 (configuration not stated),inactive
9,CCC(C)Nc1oc(-c2ccc(COc3ccc(Cl)cc3)o2)nc1C#N (configuration not stated),inactive
10,CCOC(=O)c1scc(-c2ccc(C)cc2)c1S(=O)(=O)Nc1cc(C)ccc1C,inactive
11,COC(=O)C1=C(C)NC(=O)CC1c1ccccc1OC (configuration not stated),inactive
12,CC1CCN(S(=O)(=O)c2ccc3c(ccn3CC(=O)O)c2)CC1,inactive
13,CC(C)(C)n1c(=O)[nH]c2c(c1=O)CCC2,inactive
14,Cc1ccc(C(=O)Nc2ccccc2F)cc1S(=O)(=O)N1CCOCC1,inactive
15,COc1ccc(-n2c(=O)c3sc4ccccc4c3n(CC(=O)Nc3cccc(C)c3)c2=O)cc1,inactive
16,O=C1CCCC(O)=C1N=Nc1ccc2ncsc2c1,50.1 µM (active)
17,COc1ccc(C2=CC(c3ccccc3Cl)n3nc(-c4ccc(Cl)cc4)nc3N2)cc1 (configuration not stated),inactive
18,NC(=O)C1CCN(C(=O)c2cccc(NC(=O)c3nsc4ccccc34)c2)CC1,inactive
19,FC(F)(F)c1cc(Nc2nc3ccccc3c3nncn23)ccc1Cl,inactive
20,CC(=O)NCc1ccc(-c2csc(NC(=O)CCCc3nc4ccccc4c(=O)[nH]3)n2)cc1,inactive
21,COc1ccc(OCc2ccc(-c3nc(C#N)c(N4CCN(c5ccccc5)CC4)o3)o2)cc1,inactive

row,Structure (SMILES),Potency
1,CCN(CC)CCC(c1cc(OC)c(OC)c(OC)c1)c1c(OC)cc(OC)c2c(-c3ccccc3)cc(=O)oc12 (configuration not stated),inactive
2,CCCn1c2ccccc2c2cnn(CC(=O)NCC3CCN(Cc4ccc(C)cc4)CC3)c(=O)c21,inactive
3,Cc1ccc(C(=O)OCc2nc(N)nc(Nc3ccccc3C)n2)cc1,inactive
4,CCOc1ccc(-c2nonc2NC(=O)c2oc3ccc(CC)cc3c2C)cc1,inactive
5,Cc1cccc(C(=O)Nc2ccc(-c3nc4ncccc4o3)cc2C)c1,inactive
6,CCc1ccc(NC(=O)c2cc(S(=O)(=O)NC3CCCCCC3)ccc2F)cc1,inactive
7,COc1ccc2sc(-c3ccc(N(C)C)cc3)c(C#CCO)c2c1,89.1 µM (active)
8,COc1ccc(C2C=C(c3ccc(Br)cc3)Nc3nc(NS(C)(=O)=O)nn32)cc1 (configuration not stated),inactive
9,C#CCOCCOCCOCCNc1nc(N2CCN(C(=O)[C@H](CCC(=O)O)n3cc(C(N)CO)nn3)CC2)nc(N2CCN(C(=O)[C@H](CCCCN)n3cc(C(N)[C@H](C)CC)nn3)CC2)n1 (some centres not stated),14.1 µM (active)
10,CCc1ccccc1N1C(=O)CN(S(=O)(=O)CC)CC1(C)C(=O)NC1CCCCC1 (configuration not stated),inactive
11,Cc1ccc(C)n1C(Cc1ccccc1)C(=O)O (configuration not stated),39.8 µM (active)
12,O=C(CSc1nc(=O)n(Cc2cccnc2)c2c1CCC2)Nc1ccc(F)cc1F,inactive
13,CN1CCN(CCCCOc2cccc3ccccc23)CC1,inactive
14,COc1ccccc1NC(=O)c1cc(C2CC2)nc2c1c(C)nn2-c1ccc(C)cc1,inactive
15,COc1ccc(C(=O)c2c(C)c(CCC#N)n3ccccc23)c(OC)c1,inactive
16,Cc1cccc(-c2nc(SCc3ccc(Br)cc3)n3[nH]c(=O)cc3n2)c1,inactive
17,CCC1CCCCN1S(=O)(=O)c1ccc(NC(=O)c2cc(=O)c3ccccc3o2)cc1 (configuration not stated),inactive
18,CCc1ccccc1NC(=O)CSc1nc(C)c(C(=O)Nc2ccccc2)c(-c2ccc(Cl)cc2)c1C#N,inactive
19,COc1ccccc1OCCOc1ccc(/C=C2\C(=N)N3N=C(C)SC3=NC2=O)cc1,inactive
20,Cc1onc(C(=O)NN)c1-c1csc(COc2ccccc2)n1,inactive
21,COc1ccc(-c2cn3c(n2)sc2cc(C(=O)Nc4ccccc4F)ccc23)cc1,inactive

row,Structure (SMILES),Potency
1,CCC(=O)N1c2ccccc2CC1C(=O)N1CCN(c2ccccc2)CC1 (configuration not stated),inactive
2,COCCNC(=O)Nc1ccc2nc(-c3ccco3)c(-c3ccco3)nc2c1,5.62 µM (active)
3,COCCN1C(=O)N[C@@H](c2ccccc2)C(C(=O)OC)=C1C,inactive
4,O=C(NCCS(=O)(=O)N1CCN(c2ccc(F)cc2)CC1)c1ccccc1Br,inactive
5,CCc1c(C)nc(N2CCN(Cc3ccccc3)CC2)[nH]c1=O,inactive
6,CCNS(=O)(=O)c1cc(-c2nnc(Nc3cccc(C(F)(F)F)c3)c3ccccc23)ccc1C,inactive
7,COc1cnc(-c2ccccn2)nc1Oc1ccc(C(C)(C)C)cc1,22.4 µM (active)
8,C/C(=C/c1ccccc1)C(=O)N1CCN(c2ccccc2)CC1,56.2 µM (active)
9,Cc1cc(N=Nc2ccc3ccccc3c2)ccc1O,28.2 µM (active)
10,Cc1cc(OCCCCOc2ccc(C#N)cc2)ccc1[N+](=O)[O-],inactive
11,O=C(CNS(=O)(=O)c1cccs1)N1CCN(c2ccccc2Cl)CC1,inactive
12,CNc1ccc(-c2nc(-c3ccco3)no2)cc1[N+](=O)[O-],inactive
13,O=C(NC1(C(F)(F)F)N=C(c2ccccc2)N(C2CCCCC2)C1=O)c1ccccc1F (configuration not stated),inactive
14,Cc1cccc(N2CCN(C(=O)/C=C/c3ccco3)CC2)c1C,50.1 µM (active)
15,COc1ccc(N2CCN(C(=O)C3CCCN(C(=O)c4cc5sccc5n4C)C3)CC2)cc1 (configuration not stated),39.8 µM (active)
16,COC(=O)c1ccc(NC(=O)CCc2c(C)nc3c(c(C)nn3-c3ccc(C)cc3)c2C)cc1,inactive
17,COc1cc(OC)c(C(=O)Nc2ccccc2-c2ccccc2)cc1OC,inactive
18,COc1ccccc1OCc1nc2ccccc2s1,inactive
19,COc1cc(/C=C(\C#N)c2nc3c(s2)CC(C)CC3)ccc1O (configuration not stated),50.1 µM (active)
20,O=C1CC(c2ccc(F)cc2F)c2cc3c(cc2N1)OCO3 (configuration not stated),inactive
